Data published in PubChem BioAssay AID2501 (Southern Research Specialized Biocontainment Screening …, 2010).
About 1,200 (55%) of roughly 2,200 compounds were called active. The limit is not given here; nearly all actives have IC50 up to about 92 µM. So high a share suggests a set chosen from earlier hits. Some of the results follow.

Assay: counter assay for TAg ATPase ADP read-out – biochemical, ADP-Hunter, fluorescence, counter-screen (AID 2501);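 also: purified T antigen ATPase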
Details: series mostly up to 100 µM

| Structure (SMILES) | IC50 |
| --- | --- |
| O=C(O)CN1C(=O)/C(=C\C(Br)=C\c2ccccc2)SC1=S | inactive |
| CC(OC(=O)c1ccccc1C(=O)N(C)c1ccccc1)C(=O)Nc1ccc(C(N)=O)cc1 (centres undefined) | inactive |
| O=C(CS(=O)(=O)c1ccccc1)c1cc2cc(F)ccc2oc1=O | inactive |
| CCCNC(=O)NS(=O)(=O)c1ccc(Cl)cc1 | inactive |
| COc1cc(/C=N/NC(=O)CSc2ccccn2)ccc1O | 4.11 µM (active) |
| COc1cccc(-n2cnnn2)c1 | inactive |
| CSc1cccc(NC(=O)CN2C(=O)c3ccccc3S2(=O)=O)c1 | inactive |
| CCOc1cc(NS(=O)(=O)c2ccc(NC(C)=O)cc2)c(OCC)cc1NC(=O)c1cccs1 | 7.08 µM (active) |
| CN(C)C(=O)c1c(-c2ccccc2)oc2ccc(O)cc12 | 17.2 µM (active) |
| Cc1ccsc1/C=C1/C(=O)NN(c2ccccc2)C1=O | 1.75 µM (active) |
| C/C(=N\NC(=O)c1csc(C)c1C)c1ccc(C)s1 | inactive |
| COc1ccc(/C=C2\C(=O)ON=C2c2ccccc2)cc1 | inactive |
| Cc1cc2nc3ccc(N(C)C)cc3nc2cc1N | 90.6 µM (active) |
| O=C(O)c1ccc(NS(=O)(=O)c2ccc3c(c2)C2C=CCC2C(c2ccccc2F)N3)cc1 (centres undefined) | inactive |
| O=C(NN1C(=O)/C(=C/c2cc([N+](=O)[O-])ccc2O)SC1=S)c1ccccc1O | inactive |
| CC(C)C(=O)Nc1ccc(O)c(-c2csc(N)n2)c1 | 10.3 µM (active) |
| COc1ccc(NC2CCCN(C(=O)CCCn3cncn3)C2)cc1 (centres undefined) | 11.5 µM (active) |
| COc1cc(C=C2C(=O)c3ccccc3C2=O)ccc1O | 4.42 µM (active) |
| COc1cc(C#CC#CCN2CCCCC2)ccc1O | 5.76 µM (active) |
| COc1cccc([C@H](O)Cn2cc(-c3ccc(CON=C(C)C)cc3)nn2)c1 | inactive |
| NC(=O)c1sc2nnc(-c3ccccc3)c(-c3ccccc3)c2c1N | inactive |
| COC/C=C/C1=CC2=CC(=O)C(C)(OC(=O)c3ccco3)C(=O)C2=CO1 (centres undefined) | 2.83 µM (active) |
| Cc1cc(C)c(S(=O)(=O)Nc2cc(SCC(=O)O)c(O)c3ccccc23)cc1C | inactive |
| c1ccc(-c2ccc3c(c2)NCCN3)cc1 | 7.7 µM (active) |
| O=C(O)CCNc1ccc(NCCC(=O)O)c2c1C(=O)c1ccccc1C2=O | 7.52 µM (active) |
| Cc1cc2ccccc2n1CCNC(=O)COc1ccc2ccccc2c1 | inactive |

| Structure (SMILES) | IC50 |
| --- | --- |
| O=C(N/N=C/c1ccc(O)c(O)c1)c1cccc(S(=O)(=O)N2CCCC2)c1 | 4.88 µM (active) |
| COc1ccc(NC(=O)c2c(Cl)cnn2C)c(C)c1 | inactive |
| Cc1cccc(N2CCN(C(=O)Cn3sc4nc(C)cc(C)c4c3=O)CC2C)c1 (centres undefined) | inactive |
| Oc1ccc(/C=N/Nc2ncnc3c2ncn3Cc2ccccc2)cc1O | 10.1 µM (active) |
| N=C1/C(=C/c2ccc(Br)o2)C(=O)N=C2SC(CC(=O)N3CCCC3)=NN12 | inactive |
| COc1ccccc1N1CCN(/N=C/c2ccc(O)c(O)c2)CC1 | 5.45 µM (active) |
| Cc1cc(C)c2c(=O)n(CC(=O)N3CCC(N4CCCCC4)CC3)sc2n1 | inactive |
| COc1cc2c(cc1OC)-c1cc(Nc3ccc(N(C)C)cc3)nc(=O)n1CC2 | 1.76 µM (active) |
| O=C1NN(c2ccccc2)C(=O)/C1=C/c1ccc(-c2ccc(C(=O)O)cc2)o1 | 13.4 µM (active) |
| CC(=O)Nc1ccc(N2CCCCC2)cc1 | 12.1 µM (active) |
| Cc1onc(-c2c(F)cccc2Cl)c1C(=O)OCC(=O)NC(c1ccccc1)c1ccccc1 | inactive |
| CCOc1ccc(OCCC(=O)OCC(=O)N2CCN(S(=O)(=O)c3ccc(C)cc3)CC2)cc1 | 10.1 µM (active) |
| N=C1/C(=C\c2coc3ccc(O)cc3c2=O)C(=O)N=C2SC=CN12 | 84.9 µM (active) |
| O=C(c1ccco1)N1CCN(C(=O)N2CCCC2)CC1 | inactive |
| Oc1ccc(/C=N/Nc2nccnc2Cl)cc1 | 3.29 µM (active) |
| COc1cc(C(=O)Nc2ccc(N(C)C)cc2)cc(OC)c1OC | 5.06 µM (active) |
| COc1ccc(NS(=O)(=O)c2ccc(NS(=O)(=O)c3ccc(SC)cc3)cc2)c(OC)c1 | inactive |
| O=C(CCN1C(=O)/C(=C\c2ccco2)SC1=S)Nc1ccc(C(=O)O)c(O)c1 | inactive |
| COc1ccc(N2CCN(c3cc(=O)n(Cc4ccc(F)cc4)c(=O)[nH]3)CC2)cc1 | inactive |
| CC(=O)Nc1ccccc1O | 2.63 µM (active) |
| CCN(CC)CCCN(C(=O)c1cccs1)c1nc(-c2ccc(OC)cc2)cs1 | inactive |
| O=C1ON=C(c2ccccc2)/C1=C/c1ccccc1 | inactive |
| Cc1ccc(NC(=O)CN2C(=O)N/C(=C/c3cc(C)n(-c4cccc(C(=O)O)c4)c3C)C2=O)cc1 | inactive |
| COc1ccc(NC2CCCN(C(=O)c3c(C)noc3C)C2)cc1 (centres undefined) | 6.38 µM (active) |
| CCOc1ccc(NCc2cccn2-c2nnc(N3CCC(C(=O)NCCCN4CCCCC4C)CC3)s2)cc1 (centres undefined) | 6.99 µM (active) |
| O=C1NC(=NCc2ccccc2)S/C1=C/c1ccc(O)cc1 | 8.9 µM (active) |

| Structure (SMILES) | IC50 |
| --- | --- |
| Cc1cc2c(N)cccc2nn1 | inactive |
| Oc1ccc(/C=C/c2cc(O)cc(O)c2)cc1 | 11.3 µM (active) |
| c1coc(-c2nc3ccccc3nc2-c2ccco2)c1 | inactive |
| COc1ccc(S(=O)(=O)N(CC(=O)NCc2ccccn2)c2ccc(Cl)cc2)cc1 | inactive |
| COc1cc(/C=N/NC2=NCCCCC2)ccc1O | 4.15 µM (active) |
| CCCCNC(=O)c1sc(=S)n2c1[nH]c(=O)c1ccccc12 | 57.9 µM (active) |
| CCOc1cccc(=O)c2c(C)n(-c3ccc(C(=O)O)cc3)c(C)c12 | inactive |
| CCCCCCNC(=O)N[C@H](C(=O)NCCC[C@H]1CN2C(=NC[C@H]2C)N1CCC(c1ccccc1)c1ccccc1)C(C)O (some centres undefined) | inactive |
| CC(C)=CCc1c(O)c(CC=C(C)C)c2c(c1O)-c1cc(O)c(O)cc1CC2 | inactive |
| Cc1ccccc1-n1sc2cc(F)ccc2c1=O | 49.1 µM (active) |
| COc1cc(O)c(C(C)=O)c(CC(=O)O)c1 | inactive |
| Cc1ccccc1NS(=O)(=O)c1cc(C(=O)NCCC2=CCCCC2)ccc1C | inactive |
| CCOc1ccc(NC(=O)Cn2sc3nc(C)cc(C)c3c2=O)cc1 | inactive |
| CCOC(=O)c1cc(NC(=O)c2cccnc2)ccn1 | inactive |
| CC1(C)CC(=O)C(C=Nc2ccc(O)cc2)=C(O)C1 | 2.78 µM (active) |
| COc1cc(NC(=O)COc2ccccc2C)ccc1NC(=O)c1ccco1 | inactive |
| CN1CCc2cccc3c2C1Cc1ccc(O)c(O)c1-3 (centres undefined) | inactive |
| CN(C)c1ccc(NC(=O)CN2C(=O)CC(c3ccccc3)=Nc3ccccc32)cc1 | 5.09 µM (active) |
| CN1C(=O)/C(=C/c2ccc(-c3ccccc3[N+](=O)[O-])o2)SC1=Nc1ccc(Cl)c(C(=O)O)c1 | 92.5 µM (active) |
| COC(=O)NNC(=O)c1ccccc1C | inactive |
| CCN(CC)CCNC(=O)CCCCn1c(=S)[nH]c2c([nH]c3ccc(OC)cc32)c1=O | 4.99 µM (active) |
| COc1cc(C(C)=O)ccc1OCC(O)Cn1nc(C)c(C(C)=O)c1C (centres undefined) | 49.1 µM (active) |
| N#CC(C#N)=C(N)/C(C#N)=C/c1cc(O)c(O)c(O)c1 | 13.6 µM (active) |
| OC1CN=C2CCCc3c2n(c2ccc(Cl)cc32)C1 (centres undefined) | inactive |
| O=C(CNS(=O)(=O)c1cccc(Cl)c1)OCc1csc(-c2ccccc2)n1 | inactive |
| COc1cccc(N2CC(=O)Nc3c(oc4nc(-c5ccccc5)cc(C)c34)C2=O)c1 | inactive |

| Structure (SMILES) | IC50 |
| --- | --- |
| COc1ccccc1NC(=O)Oc1ccc(NC(=O)c2ccco2)cc1 | 3.94 µM (active) |
| O=[N+]([O-])c1ccc(C2(O)CN(c3ccccc3)C3=[N+]2CCS3)cc1 (centres undefined) | inactive |
| CCOc1cc(/C=C2\SC(=NC)N(C)C2=O)cc(Cl)c1OC(C)=O | inactive |
| Nc1nc2ccc(N3CCOCC3)cc2s1 | 3.09 µM (active) |
| Cc1ccc(/C=c2\sc3nc(-c4ccco4)nn3c2=O)o1 | inactive |
| N#Cc1nc(Cc2cccc3ccccc23)oc1NCCN1CCOCC1 | inactive |
| Cc1nn(-c2ccccc2)c2[nH]c(=O)c(CNc3ccc(N4CCOCC4)cc3)cc12 | 3.77 µM (active) |
| COC(=O)C1=C(O)/C(=C\c2ccc(O)c(OC)c2)N=C1C | 3.81 µM (active) |
| CC1(C)C(/C=C/C=C/C=C/C=C2\N(CCCCS(=O)(=O)O)c3ccc4ccccc4c3C2(C)C)=[N+](CCCCS(=O)(=O)[O-])c2ccc3ccccc3c21 | 10.5 µM (active) |
| CCCC1=NN2C(=N)/C(=C\c3ccc(SCc4ccco4)o3)C(=O)N=C2S1 | inactive |
| O=C(CCl)Nc1ccc(N2CCCCCC2)cc1 | 0.76 µM (active) |
| COc1cccc2c(=O)n(CC(=O)Nc3ccccc3F)ccc12 | inactive |
| COc1ccc(Cc2nc3ccccc3n2CC(=O)N/N=C/c2ccc(O)cc2)cc1OC | 4.33 µM (active) |
| CC(c1ccncn1)N(C)Cc1nc(Cc2ccccc2F)no1 (centres undefined) | inactive |
| COc1cccc(/C=N/N2CCN(c3ccncc3S(=O)(=O)N3CCCCC3)CC2)c1 | inactive |
| CC(=O)Oc1cc(O)c2c(=O)c(OC(C)=O)c(-c3ccc(OC(C)=O)c(OC(C)=O)c3)oc2c1 | 16.6 µM (active) |
| CC(C)(C)n1nc2c(c1NC(=O)c1ccccc1S(=O)(=O)C(F)F)CS(=O)(=O)C2 | inactive |
| CCc1ccccc1N1CSC2=C(C#N)C(c3ccccc3F)CC(=O)N2C1 (centres undefined) | inactive |
| O=c1cc(-c2ccc(O)cc2)oc2cc(O)c(C3OC(CO)C(O)C(O)C3O)c(O)c12 (centres undefined) | 18.6 µM (active) |
| Nc1ncnc2oc(-c3ccco3)c(-c3ccco3)c12 | inactive |
| O=C1/C(=C\c2ccc(O)c(O)c2)N=C2CCCCCN12 | 4.83 µM (active) |
| Cc1ccc(C2(CCNCc3ccco3)CCOC(C(C)C)C2)cc1 (centres undefined) | inactive |
| CCN(CC)c1ccc(NC(=O)c2ccccc2F)cc1 | 4.71 µM (active) |
| NC(=O)NCCCC(=O)OCC(=O)c1ccc2ccccc2c1 | inactive |
| CC1=C(C(=O)OCC(C)C)C(c2cccs2)NC(=S)N1 (centres undefined) | inactive |
| C/C(=N\NC(=O)Cn1cc([N+](=O)[O-])cn1)c1ccc(O)cc1 | 10.7 µM (active) |
